Screens (PubChem BioAssay)
This is one part of a sample in which hits are shown more often than they occur.
HT1080 IDH1KD tx = toxicity to HT-1080 IDH1 knockdown cells (counter line). HT-1080 IDH1 knockdown viability, ATP luminescence, 48 h. Potency, µM (series often up to 46.1 µM), for the others: top-dose activity, negative = toxicity, hits mostly cytotoxic. hit rate 2% among 360,000. AID 686971;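 further: potency means the concentration at half of the fitted maximal effect; 0% = DMSO wells and -100% = cell-free medium wells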
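Using the IDH1-knockdown HT-1080 line run in the same batch and compound series as the NT line, viability after 48 h at 37 °C was determined by CellTiter-Glo luminescence and expressed as % activity.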
TDP1 cell CPT = growth inhibition of DT40 Tdp1-/-;hTDP1 cells with camptothecin (screen for TDP1 inhibitors). chicken DT40 Tdp1-/-;hTDP1 cells + 20 nM CPT, ATP luminescence, 48 h. Potency, µM (titrated, usually from 46.2 µM), for the others: at the top dose activity change, negative = growth inhibition, most hits filed as inhibitors. hit rate 12% among 420,000. AID 686979; further: potency means the concentration at half of the fitted maximal effect; nearly all actives have a fitted effect of over 55% in size
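Chicken DT40 Tdp1-/- cells complemented with human TDP1, 400 cells/well, exposed to compounds plus 20 nM camptothecin for at least 48 h at 37 C; viability read as ATP content by CellTiter-Glo luminescence.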
HT1080-NT tox = kills 2HG-producing HT-1080-NT fibrosarcoma cells; AID 686970; Potency, µM (top dose mostly 46.1 µM), for inactives: top-dose activity, negative = less viability, most hits filed as cytotoxic; hit rate 1.6% among 360,000; HT-1080-NT fibrosarcoma viability, CellTiter-Glo ATP luminescence, 48 h;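 further: NT is the 2HG producing partner of a matched IDH1 knockdown line; potency means the concentration at half of the fitted maximal effect; 0% = DMSO-treated cells and -100% = media-only wells without cells; nearly all actives have a fitted effect of over 55% in size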
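Luminescent CellTiter-Glo readout after 48 hours of compound exposure at 37 degrees C defined viability of HT-1080-NT cells. Activity was normalized to DMSO wells and cell-free media wells; concentration-response curves were fitted and assigned curve classes.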
12-LOX inh = inhibitors of human 12S-lipoxygenase ALOX12; P18054; purified 12hLO, xylenol orange hydroperoxide absorbance; Potency, µM (series often up to 108 µM), for the others: at the top dose activity change, negative = inhibition, usual class: inhibitors; hit rate 1.1% among 580,000; further: potency means the concentration at half of the fitted maximal effect
Target sequence (P18054 whole entry, looked up): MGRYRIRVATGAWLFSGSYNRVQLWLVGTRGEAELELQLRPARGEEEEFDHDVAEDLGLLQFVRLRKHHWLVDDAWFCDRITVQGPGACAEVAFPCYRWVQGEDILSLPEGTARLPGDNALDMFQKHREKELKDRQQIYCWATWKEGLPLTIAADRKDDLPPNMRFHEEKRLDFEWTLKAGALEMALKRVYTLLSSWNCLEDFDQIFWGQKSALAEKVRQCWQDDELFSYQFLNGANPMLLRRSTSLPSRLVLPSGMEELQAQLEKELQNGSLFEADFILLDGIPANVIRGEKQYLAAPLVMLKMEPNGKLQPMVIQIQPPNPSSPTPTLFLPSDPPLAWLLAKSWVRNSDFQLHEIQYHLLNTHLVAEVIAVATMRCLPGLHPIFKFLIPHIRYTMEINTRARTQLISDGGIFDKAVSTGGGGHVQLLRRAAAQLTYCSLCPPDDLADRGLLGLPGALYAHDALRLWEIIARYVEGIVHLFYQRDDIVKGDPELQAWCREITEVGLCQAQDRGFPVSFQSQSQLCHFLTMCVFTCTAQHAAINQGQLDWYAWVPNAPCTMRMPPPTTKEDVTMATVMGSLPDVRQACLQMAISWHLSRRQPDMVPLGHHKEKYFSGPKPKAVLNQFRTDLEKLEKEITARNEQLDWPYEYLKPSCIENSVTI
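Purified human 12hLO (150 nM final) in 25 mM Hepes, 0.01% Triton X-100, pH 7.0 was preincubated 15 min at room temperature with compound. Then 40 uM arachidonic acid was added, 30 min. Hydroperoxide was read by Fe-XO absorbance ratio 573/405 nm.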
DT40 TDP1 no CPT = qHTS for Inhibitors of human tyrosyl-DNA phosphodiesterase 1 (TDP1): qHTS in cells in absence of CPT; DT40 Tdp1-/- hTDP1 cells, no CPT, ATP luminescence, 48 h; Potency, µM (top dose mostly 46.2 µM), inactives show top-dose activity change, negative = growth inhibition, hits mostly inhibitors; hit rate 15% among 420,000; AID 686978, 2013; further: potency means the concentration at half of the fitted maximal effect; nearly all actives have a fitted effect of over 55% in size
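Compound effects on proliferation are scored in DT40 Tdp1-/-;hTDP1 cells in the absence of CPT. ATP levels (CellTiter-Glo luminescence) are recorded after a ≥48 hr, 37 °C incubation.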
IL1B secr inh = blocks inflammasome-driven IL-1 beta release; THP-1 LPS/ATP IL-1B secretion, AlphaLISA, 16 h; stronger effect = lower value; activity change, % at 57.5 µM; hit rate 4.7% among 360,000; AID 743279; in the data active means activity change below about -50%; inconclusive means mostly about -30% to -49%
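Secreted IL-1B measured by AlphaLISA bead assay after 16 h compound exposure of THP-1 cells; compounds (final up to 57.5 uM) added 1 h before LPS (250 ng/mL) and ATP (1.25 mM) stimulation; lower signal means less secretion.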
The depositor's hits bear a star; [ ] = remark or other dose. Unless noted, the call rests on the fitted dose curve; in most records, active means well fitted curve in the direction sought with a large enough effect; inconclusive means small, poorly fitted or top-dose-only effect, or another doubt; inactive means no such curve, though single readings can be large; an effect the other way counts as inactive or inconclusive. Unless noted, on the % scale 0 is the no-effect control and ±100 the full control effect.

What do the screens show for `COc1ccccc1N1CCN(C(=O)C2CCN(S(=O)(=O)c3cccs3)CC2)CC1`?
TDP1 cell CPT: 16µM*; 12-LOX inh: -8%; DT40 TDP1 no CPT: 21µM*

How did Cc1ccc(C)c(Cn2c(=O)n(CCCCC(=O)NCc3ccccc3Cl)c(=O)c3ccccc32)c1 do in these assays?
TDP1 cell CPT: 7.3µM*; 12-LOX inh: 0%; DT40 TDP1 no CPT: 7.3µM*

Results for COc1ccc(CCN=C(N)NS(=O)(=O)c2ccc3ccccc3c2)cc1 ?
HT1080 IDH1KD tx: -14%; TDP1 cell CPT: -20%; HT1080-NT tox: -16%; 12-LOX inh: -19%; DT40 TDP1 no CPT: -24%; IL1B secr inh: -7

Results for O=C(Nc1ccc2oc(-c3cc(Br)ccc3Cl)nc2c1)c1ccc2ccccc2c1 ?
TDP1 cell CPT: 16µM*; 12-LOX inh: inconclusive; DT40 TDP1 no CPT: 12µM*

What do the screens show for `CCCOc1cc(C)c2c(c1C)C[C@H]([C@H](C)C(=O)NCCN1CCOCC1)CC2`?
12-LOX inh: 15%[176 µM]

What do the screens show for `Cc1ccc(S(=O)(=O)N(C)Cc2ccc(F)cc2)cc1`?
12-LOX inh: 18%[176 µM]

Results for CCOc1cccc(CNC(=O)C2CCN(c3cn[nH]c(=O)c3)C2)c1 (stereo not given) ?
12-LOX inh: 8%

Results for Cc1onc(-c2ccccc2)c1C(=O)N/N=C/c1ccco1 ?
HT1080 IDH1KD tx: 2%; TDP1 cell CPT: -29%; HT1080-NT tox: -7%; 12-LOX inh: 70%; DT40 TDP1 no CPT: 0%; IL1B secr inh: 14

Results for Cc1cc(C)nc(NC(=S)NC(=O)c2ccccc2)n1 ?
HT1080 IDH1KD tx: 17%; TDP1 cell CPT: 12%; HT1080-NT tox: 8%; 12-LOX inh: 31%; DT40 TDP1 no CPT: 4%; IL1B secr inh: 20

What do the screens show for `O=C(/C=C/c1ccco1)NCC1(c2ccccc2)CCCC1`?
HT1080 IDH1KD tx: 5%; TDP1 cell CPT: 12µM*; HT1080-NT tox: 15%; 12-LOX inh: inconclusive; DT40 TDP1 no CPT: inconclusive; IL1B secr inh: -4

Results for Cc1cc(N2C(=O)C(O)=C(C(=O)c3cc4ccccc4o3)C2c2ccc(Br)cc2)no1 (stereo not given) ?
HT1080 IDH1KD tx: 7%; TDP1 cell CPT: -26%; HT1080-NT tox: 0%; 12-LOX inh: 40µM*; DT40 TDP1 no CPT: -20%; IL1B secr inh: -15

Results for Cc1[nH]nc2c1C(c1ccc(-c3ccccc3C#N)o1)C(C#N)=C(N)O2 (stereo not given) ?
HT1080 IDH1KD tx: 11µM*; TDP1 cell CPT: 29µM*; HT1080-NT tox: inconclusive; DT40 TDP1 no CPT: 21µM*; IL1B secr inh: -56*

How did Cc1ccc(-n2ncc(C(=O)Nc3ccc4c(c3)OCO4)c2C2CCN(C(=O)OC(C)(C)C)CC2)c(C)c1 do in these assays?
TDP1 cell CPT: inconclusive; 12-LOX inh: -5%; DT40 TDP1 no CPT: 29µM*

What do the screens show for `CCOC(=O)c1ccc(NC(=O)c2ccc(C)c(S(=O)(=O)N3CCOCC3)c2)cc1`?
HT1080 IDH1KD tx: inconclusive; TDP1 cell CPT: inconclusive; HT1080-NT tox: inconclusive; 12-LOX inh: -24%; DT40 TDP1 no CPT: 23µM*; IL1B secr inh: -14

What do the screens show for `Fc1ccccc1N1CCN(c2ncnc3onc(-c4ccc(Cl)cc4)c23)CC1`?
TDP1 cell CPT: -26%; 12-LOX inh: -15%; DT40 TDP1 no CPT: 21µM*

What do the screens show for `O=C(OC1CCOC1=O)c1ccc(Cl)c(S(=O)(=O)N2CCOCC2)c1` (stereo not given)?
HT1080 IDH1KD tx: 0%; TDP1 cell CPT: -10%; HT1080-NT tox: 6%; 12-LOX inh: 182%; DT40 TDP1 no CPT: 5%; IL1B secr inh: 9

How did C=CCn1c(N)c(C(=O)NCc2ccco2)sc1=S do in these assays?
HT1080 IDH1KD tx: 15%; TDP1 cell CPT: 1%; HT1080-NT tox: 9%; 12-LOX inh: -25%; DT40 TDP1 no CPT: -1%; IL1B secr inh: inconclusive
